# Results from PubChem BioAssay AID1508600 (Functional Genomics Laboratory (NCATS/FGL), 2020).
# Among all 53,000 sequences or so, about 3,700 (7%) were called active. The sample as a whole holds a higher share of actives than the screen did. Values without a mark were called inactive.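 The calls were made as follows: active = gene knockdowns whose robust z-score for IL-1 alpha signal is at least 2 or at most -2, so actives lie on both sides; inactive = the rest.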
# Experiment: Components of the Cytosolic LPS Sensing Pathway: Gene Identification via Genome-wide siRNA Screen;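 also: robust z of the log signal after scaling to non-targeting control siRNA wells of the plate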
# Conditions: RAW264.7 macrophages, IL-1a HTRF, actives lie on both sides, screened at 100 nM (by protocol), cells primed 5 h with Pam3CSK4 first
# How it was run: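 RAW264.7; siRNA 100 nM final, RNAiMAX, 48h 37 degrees C; Pam3CSK4 5 h; LipidA + TransIT-TKO 24 h; IL-1a HTRF; CellTiter-Glo viability; robust z vs negative-control median.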
row,Sequence,z-score
1,GCUCAUUGGGAUCAUUGGUTT against Fancd2,1.45
2,GGAAAAGAAGACCUACACCTT against Ppp1r1c,-2.04 (active)
3,GGGUUCUUUCACUGAACGATT against Pskh1,0.9
4,GCACUUUGUAUAUCUUUCCTT against Btd,1.51
5,CCCAAAUUGAUCCUAGCCUTT against Prkar1b,0.307
6,GCUGAAGGCGACAAUGGAUTT against Ak2,-0.0901
7,GGAAAAGACUAACGAGCGGTT against Med11,-0.703
8,CCCAGAUGGAUUUUUGCAUTT against Gm10413,0.102
9,GGUAGUGAGUACUUUGGAATT against Amy2a5,-1.16
10,GCUCAGUAAUCUGAGGCCATT against Lox,-2.03 (active)
11,GGGUUUUUGAUGAUGAUUCTT against Htatsf1,-0.66
12,GGAUGUCUGACUCAGGUCUTT against Olfr829,0.0622
13,GGUCAAAGUGAUUGUGUGUTT against Cdh16,0.555
14,UUCUGUGAUCAUGUCUUCUTT against Tuba1b,-1.6
15,CGGCAUCAUUCAUUCAUUATT against Pacrgl,2.01 (active)
16,GGGUACCUACAUAGACAAGTT against Rps11,0.0651
17,GGUCAAUUCCCAUACCCUGTT against Tfr2,-1.23
18,GGAUGUGUCAGGAAAAUAGTT against Ctsm,-0.176
19,GGACAAAGAGGAAUGGAUATT against Tank,-1.19
20,GUCUAUCUUCAGCACAAACTT against Klrc3,2.12 (active)
21,GCCAUGUGAGACUCUUAUATT against Slc2a9,0.62
22,GGAGCAGUUGUGUUUAACATT against Psg17,0.596
23,GCCUUCAUGGGAUUUGUCUTT against Opn1sw,-0.498

row,Sequence,z-score
1,GGAUGCUUACGGGAGACGATT against Tmem9,-0.595
2,CGUGGAUGAGAACUAACCUTT against Rpl31,1.24
3,GCCCGGUAAAGGUAUCCAUTT against Trp53bp1,0.384
4,CCAUCCUAAGCAGAGUCACTT against Frg2f1,-0.446
5,GCACUUCGAAGAAAUAAAATT against Ahsa2,0.396
6,CGCCAAUAUGGCCAUUGACTT against Ikzf2,-0.304
7,GGCAUGCUUGGCUUAUUUGTT against Kcnk4,0.0317
8,GGAAGAGGCUAUUGCAUCGTT against Atrnl1,-0.768
9,GGAAAAGCCUACUUCAAAATT against Efcab7,0.9
10,CGUGUAAGUUUUGAUUCUATT against Calr,0.815
11,GGAUUGUCCUUGAUGGCUGTT against Plek2,-0.116
12,GCAUCAACACCUGUUCUAUTT against Olfr376,1.02
13,GGCUGUUUUCUAUCCUAGGTT against Cd207,-2.82 (active)
14,CGAUUUUCACCAAUUGUGGTT against Diaph2,-2.03 (active)
15,GGGAAAAUUCCAGAAUUGUTT against Serpinb9c,-1.37
16,UAUACCUUAGUGCUGAGGGTT against Olfr736,-1.02
17,GGGUAGAAUCCAAGAAGCGTT against Hoxb3,-2.08 (active)
18,GCCCAGUUUGGUUAUGUAUTT against Yipf7,0.115
19,GGUACACCAAGGCUUGCUATT against Coq8b,-0.343
20,GGAUCAGAACUUAUCUGUGTT against Utp23,0.383
21,GCUCGAUUGACCUCAUUCATT against Rhbdf2,-2.45 (active)
22,GGCAUACCUGGAGAAGUGUTT against Prr5l,-2.31 (active)
23,GCCAAUAAAGUCGGUGAAATT against H2aj,-0.244

row,Sequence,z-score
1,GGAUACAAUGCAACUGUCCTT against Kif4,-1.08
2,UACCCGAAUGCAGACAGGATT against Raet1a,0.667
3,CCUUAGGUACUCUAAGGAATT against D1Pas1,-0.109
4,GCAACCAUUUAAGAAGACCTT against Tnfrsf9,-0.301
5,GGAGAAAGAAGCUAGUGAGTT against Gm6787,-2.77 (active)
6,GGGUGCUCUGAAGAAGCAATT against Olfr488,-2.04 (active)
7,ACUUCACGAUGGAAAAAUUTT against Gm9732,-1.63
8,GGAGCUGAAUGUCUGUAGCTT against Mzt2,-1.31
9,GGCCUGUCCAAAGAAGUGATT against E2f3,2.2 (active)
10,GGUAUCCCUAACUGGCAGUTT against Tro,-0.849
11,GGAGACAAACUCAAAACUGTT against Lyplal1,-1.12
12,GGUGAUGUAUAUUGAGUCUTT against Sdcbp2,0.149
13,GGAUCUGUGAGUUUGUAGCTT against D930030D11Rik,0.585
14,CCGCAUGGAGCAUCUAAUATT against Tuft1,0.04
15,GGGUUGUCGUUCAGUUUACTT against Art2a,2.8 (active)
16,GGACCUAAGCAGAAAACUGTT against Meis3,0.789
17,GGCAAAGCACCUUUAUCUGTT against G430095P16Rik,-0.664
18,GGAAACUUCCCUUCCUAACTT against Snrpc,-0.397
19,GGAUCUGAAGCUGAUUACATT against Clca2,2.47 (active)
20,GGAGCAAAAUUCACAGUCUTT against Bcl7a,-0.25
21,GUCAUCAAACUAGGUGCUGTT against Olfr584,-2.22 (active)
22,GGAAGAUUUGGAAAAUGGATT against Dph3,-2.19 (active)
23,GCAAGACGGUGAUUGUAACTT against Pck2,-0.243
